Compounds with a hit are over-represented: about 4.6% of the library has one in this group of screens.
ADAM17 inh: ADAM17 inhibitors, primary screen, biochemical, QFRET. recombinant ADAM17, EDANS/DABCYL FRET peptide cleavage. inhibition, % at 6.95 µM. actives 0.83% (n = 370,000). AID 720648, 2013;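 active = inhibition above the mean of compounds lying between control limits plus 3 SD, set per campaign, cut at about 8.5% in these data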;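 also: 0% = DMSO-only wells as the low control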
proKLK7 act: proKLK7 zymogen activators, primary screen, biochemical, fluorescence intensity; activation, % at 7 µM; purified proKLK7, EDANS-DABCYL substrate fluorescence; 100% is mature enzyme control, 0% vehicle; AID 652039, 2013; actives 0.9% (n = 370,000); Kallikrein-7 (Homo sapiens), P49862;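 active = activation above the mean of all tested compounds plus 3 SD, computed per campaign excluding outliers beyond control limits, cut at about 13% in these data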
FAS-TE inh: FAS thioesterase domain inhibitors, primary screen, biochemical, fluorescence intensity, uHTS. inhibition, % at 15 µM. actives 0.67% (n = 360,000). recombinant FAS-TE, OMFH fluorogenic substrate, fluorescence endpoint. AID 602261, 2012;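 active = compounds whose normalised, plate-corrected inhibition of enzyme fluorescence in the single-dose primary screen is 50% or more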;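 also: 0% = DMSO with enzyme and 100% = substrate without enzyme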
GRIN3A LBD mod: binders of NR3A ligand-binding domain, primary screen, biophysical, differential scanning fluorimetry, uHTS | AID 1259313, 2017 | actives 2.5% (n = 340,000) | Tm shift relative to glycine control, % at 25 µM | NR3A LBD differential scanning fluorimetry, Tm shift; 0% = protein alone, 100% = glycine-bound protein | Glutamate receptor ionotropic, NMDA 3A (GRIN3A) ligand-binding domain;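 active = melting temperature shift of at least 10% of the positive control shift, at one fixed dose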
ADAM10 inh: human ADAM10 inhibitors, primary screen, biochemical, QFRET, HTS; recombinant ADAM10, EDANS/DABCYL FRET peptide cleavage, 3 h; actives 0.62% (n = 370,000); inhibition, % at 7 µM; Disintegrin and metalloproteinase domain-containing protein 10 (Homo sapiens), O14672; AID 720582, 2013;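 active = inhibition above a per-campaign cutoff equal to the mean of compounds falling between control-based bounds plus 3 SD, cut at about 20% in these data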;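 also: 0% = DMSO wells while the 100% control is not disclosed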
Target sequence (O14672 214-748 limits assumed): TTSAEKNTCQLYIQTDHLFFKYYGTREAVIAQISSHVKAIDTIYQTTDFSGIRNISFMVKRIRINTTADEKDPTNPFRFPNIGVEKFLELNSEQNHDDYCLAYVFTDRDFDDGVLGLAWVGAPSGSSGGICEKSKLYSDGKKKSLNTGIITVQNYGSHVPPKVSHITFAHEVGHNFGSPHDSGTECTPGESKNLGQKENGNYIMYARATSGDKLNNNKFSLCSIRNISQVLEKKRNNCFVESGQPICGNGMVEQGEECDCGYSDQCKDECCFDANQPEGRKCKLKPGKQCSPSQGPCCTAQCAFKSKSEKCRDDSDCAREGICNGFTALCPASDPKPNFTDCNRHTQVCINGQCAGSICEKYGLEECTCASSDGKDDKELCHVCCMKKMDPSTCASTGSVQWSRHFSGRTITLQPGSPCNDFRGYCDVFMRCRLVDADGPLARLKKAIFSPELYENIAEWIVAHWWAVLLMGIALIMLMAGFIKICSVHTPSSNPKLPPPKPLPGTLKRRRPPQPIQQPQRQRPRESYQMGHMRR
ADAM10 ctr: ADAM10 inhibitors, counter-screen for ADAM17 exosite inhibitor project, biochemical, FRET, human ADAM10 | actives 47% (n = 2,900) | shares compounds with ADAM17 inh | inhibition, % at 6.95 µM | AID 743256, 2014 | recombinant ADAM10, EDANS/DABCYL FRET peptide cleavage, 3 h;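 active = mean inhibition over the triplicate runs exceeds the activity threshold set in the earlier primary screen, cut at about 20% in these data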;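 also: 0% = DMSO wells and 100% = marimastat wells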
ADAM17 confirm: ADAM17 inhibitors, hit retest, confirmation, biochemical, QFRET peptide cleavage; AID 743257, 2014; shares compounds with ADAM17 inh; actives 65% (n = 2,900); inhibition, % at 6.95 µM; recombinant ADAM17, EDANS/DABCYL QFRET peptide cleavage;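 active = mean inhibition across replicates above the hit cutoff set in the primary screen, cut at about 8.5% in these data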;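 also: 0% = DMSO wells and 100% = marimastat wells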
Starred values were filed as active, the others as inactive; . = no result shown.

SMILES | ADAM17 inh | proKLK7 act | FAS-TE inh | GRIN3A LBD mod | ADAM10 inh | ADAM10 ctr | ADAM17 confirm
CCOC(=O)C1(C)CCCCCN1C(=O)c1ccc(OC)c(C(F)(F)F)c1 (stereo not given) | 8.7* | 0 | 2 | . | 6 | -3 | -2
C=C(C)CNC(=S)NNC(=O)CCn1c2ccc(Cl)cc2c2cc(Cl)ccc21 | 9.7* | 0 | 23 | 27* | 19 | 37* | 23*
O=C(NCCO)[C@H](Cc1ccccc1)NC1(C(=O)NCCc2c[nH]c3ccccc23)CCCCC1 | 0 | . | . | . | 1 | . | .
Cc1ccc(NS(=O)(=O)c2cc([N+](=O)[O-])ccc2NNC(=S)Nc2cc(C)ccc2C)c(C)c1 | 10* | 0 | 20 | 20* | 20* | 34* | 22*
CNc1nc2c(-c3ccc(Cl)cc3)nnn2c2ccccc12 | -5 | -1 | 1 | 3 | -8 | . | .
CCOC(=O)[C@@H]1CSCCS(=O)(=O)N1Cc1ccccc1 | -2 | 0 | . | . | -2 | . | .
CC(C)(C)OC(=O)C1[C@H](O)C=CC[C@H]1S(=O)c1ccccc1 (stereo not given in full) | -5 | . | . | . | -7 | . | .
CC(=O)c1cc(-c2cc(C(F)(F)F)cc(C(F)(F)F)c2)c(=O)n2c1CCC2 | -5 | 0 | . | . | -10 | . | .
C=CCn1c(SCC(=O)Nc2ccccc2-c2ccccc2)nnc1-c1ccc(Cl)cc1 | 9.3* | 1 | . | . | 16 | 22* | 15*
COc1ccc(OC)c(NC(=O)COC(=O)c2c3c(nc4ccccc24)CCCC3)c1 | 11* | 1 | 23 | -4 | 9 | 16 | 14*
COC(=O)c1cc(NC(=O)NC2CCCCN(Cc3cccc(Cl)c3)C2=O)cc(C(=O)OC)c1 (stereo not given) | -1 | 1 | . | . | -7 | . | .
CC(C)Nc1ccc(Nc2ccnc3cc4ccccc4cc23)cc1 | 0 | 2 | -3 | -6 | 6 | . | .
Cc1ccc(C2(CCNS(=O)(=O)c3ccc(C)cc3)CCOC(C(C)C)C2)cc1 (stereo not given) | 10* | 0 | 26 | -5 | 17 | 29* | 16*
COc1ccc(CNC(=O)C2(CC3CC(c4ccccc4)=NO3)CCN(C(=O)C3(C)CC3)CC2)cc1 (stereo not given) | 8.7* | 1 | -6 | -1 | 7 | 1 | 5
O=C(O)COc1ccccc1/C=N/NC(=O)CSc1nnc(SCc2ccc(Cl)cc2)s1 | 2 | 0 | -2 | -2 | 1 | . | .
COc1ccccc1NS(=O)(=O)c1cc(NC(=O)c2sc3cc(Cl)ccc3c2Cl)ccc1C | 4 | 1 | 37 | -5 | 11 | . | .
CC(=O)c1cccc(NC(=O)CN(c2ccc(C)cc2)S(=O)(=O)c2cccc3nonc23)c1 | 12* | 0 | 13 | -6 | 23* | 25* | 15*
COc1ccc(Cl)cc1NC(=S)NCCC(c1ccccc1)c1ccccc1 | 9.8* | 0 | 28 | 18* | 11 | 20* | 9
CC1CC(C)(C)CC2(C1)NC(=O)N(CC(=O)Nc1ccc3[nH]c(=O)[nH]c3c1)C2=O (stereo not given) | -7 | -1 | -3 | 0 | -11 | . | .
Cc1nn(CCC(=O)NNC(=O)Nc2ccc(Cl)cc2)c(C)c1[N+](=O)[O-] | 4 | 0 | . | . | 13 | . | .
CC(C)C(C(=O)NCc1ccco1)N(C(=O)CNS(=O)(=O)c1ccccc1)C1CCCC1 (stereo not given) | 10* | 1 | 0 | 7 | 8 | 0 | 3

Assay outcomes as filed in PubChem.
